Experimental data from PubChem BioAssay (EPA / NIEHS).
“And” between values parts separate entries of the source, which are not always exact repeats. Identical values can stand only once. The source made the active and inactive calls. The calls were made as follows: active = hit-call score of the fitted dose curve at least 0.9, where 1 is the maximum; inactive = score below 0.9.

Read-out: Interferon-gamma inducible Protein 10 (IP10), CXCL10 (gene 3627)
Assay: BSK_hDFCGF_IP10: BioMAP Diversity Plus: hDFCGF Assay for Interferon-gamma inducible Protein 10 (IP10) Biomarker Activity (AID 2283053)
Conditions: primary human foreskin fibroblasts; actives raise or lower the signal
Procedure: BSK_hDFCGF is a cell-based, multiplexed-readout assay that uses foreskin fibroblast, a human skin primary cell, with measurements taken at 24 hours after chemical dosing in a 96-well plate.BSK_hDFCGF_IP10 is an assay component measured in the BSK_hDFCGF assay. It measures IP-10 antibody related to regulation of gene expression using ELISA technology.Data from the assay component BSK_hDFCGF_IP10 was analyzed into 1 assay endpoint. This assay endpoint, BSK_hDFCGF_IP10, was analyzed with bidirectional fitting relative to DMSO as the negative control and baseline of activity. Using a type of binding reporter, gain or loss-of-signal activity can be used to understand changes in the signaling as they relate to the gene CXCL10. Furthermore, this assay endpoint can be referred to as a primary readout, because this assay has produced multiple assay endpoints where this one serves a signaling function. To generalize the intended target to other relatable targets, this assay endpoint is annotated to the cytokine intended target family, where the subfamily is chemotactic factor.
The levels of cell surface (or secreted, indicated by the prefix "s") biomarker endpoints were measured by ELISA. Overt cytotoxicity to cells in confluent adherent cultures (all systems other than the BT system) was assessed by measuring total protein levels using sulforhodamine B (SRB) staining in parallel cultures at the time of biomarker measurements, indicated as SRB endpoints. For proliferation assays for adherent cell types, individual cell types are cultured at sub-confluence and relative cell numbers quantified by SRB staining at time points optimized for each system (48 h: 3C and CASM3C systems; 72 h: BT and HDF3CGF systems; 96 h: SAg system). SRB was performed by staining cells with 0.1% SRB after fixation with 10% TCA and reading wells at 560 nm.Viability and proliferation of PBMC (T cells) was quantified by Alamar Blue reduction for the SAg and BT systems. For PBMC viability (referred to as PBMC Cytotoxicity within the assay endpoint names), cells were plated (75,000/well in a 96-well plate) and then chemical samples added for 1 h before addition of activators, SEB and TSST-1 (20 ng/mL final concentration each). Cells were incubated for 90 h. Then, Alamar Blue (20 uL/well) (Invitrogen, Cat DAL1100) was added for 6 h, and the plates were read with a fluorescence microplate reader at 546/580 nm (excitation/emission). For PBMC proliferation, cells were plated and activated as above but incubated for only 16 h prior to addition of Alamar Blue. Plates were read after 6 h.

SMILES | outcome | AC50
Oc1ccc(/C=C/c2cc(O)cc(O)c2)cc1 | inactive | –
CCCCCCOC(=O)CCCCC(=O)OCCCCCC | inactive | –
C=CC(=O)NCOCCCC | inactive | –
c1ccc2sc(SSN3CCOCC3)nc2c1 | inactive | –
O=C(Oc1ccccc1)c1ccccc1C(=O)Oc1ccccc1 | inactive | –
CCOC(=O)/C=C\C(=O)OCC | inactive | –
CCC1(C)C(=O)N(Cl)C(=O)N1Cl (stereo not given) | inactive | –
CC(C)C(=O)OCCc1ccccc1 | inactive | –
CC/C=C\C/C=C\C/C=C\CCCCCCCC(=O)OC | – | 10.7 µM (active)
C=CC(=O)OCCCCCCCC(C)C | inactive | –
CC1=CC=C(C(C)C)CC1 | inactive | –
O=C1CCCCCCCCCCCN1 | inactive | –
CC=C(C)C(C)=O | inactive | –
Fc1ccc(Br)cc1 | inactive | –
CCCCCCCCCCCC(C)=O | inactive | –
C1CNCCN1 | inactive | –
CCCCCC1=CCCC1=O | inactive | –
CCCC(C)C(=O)OCC (stereo not given) | inactive | –
O=C(O)C(F)(F)C(F)(F)C(F)(F)C(F)(F)C(=O)O | inactive | –
CCCCCCCO | inactive | –

SMILES | outcome | AC50
CC(C)CCCCCOC(=O)CS | inactive | –
CCN1CN(CC)CN(CC)C1 | inactive | –
CC(CCC(=O)O)(c1ccc(O)cc1)c1ccc(O)cc1 | inactive | –
CCCCC1C(=O)N(c2ccccc2)N(c2ccccc2)C1=O | inactive | –
COc1ccc(C(=O)/C(Br)=C\C(=O)O)cc1 | – | 33.1 µM (active) and 32.6 µM (active)
C=CC(=O)OCC(C)OCC(C)OCC(C)OC(=O)C=C (stereo not given) | – | 14.4 µM (active)
O=C(Cl)c1c(Cl)c(Cl)c(C(=O)Cl)c(Cl)c1Cl | inactive | –
CCCCCCC=O | inactive | –
COc1ccc(C(=O)c2ccccc2)c(O)c1 | inactive | –
C=CCCCCCCCCC=O | inactive | –
CCCCCCCCCCCC(=O)N(C)CC(=O)O | inactive | –
CCOC(=O)C1=NOC(c2ccccc2)(c2ccccc2)C1 | inactive | –
c1ccc2c(c1)[nH]c1ccccc12 | inactive | –
Nc1nc(N)nc(-c2ccccc2)n1 | inactive | –
CCOC(=O)C1=NN(c2ccc(Cl)cc2Cl)C(C)(C(=O)OCC)C1 (stereo not given) | inactive | –
CCNc1nc(NC(C)(C)C)nc(OC)n1 | inactive | –
CC(Cl)COP(=O)(OCC(C)Cl)OCC(C)Cl (stereo not given) | inactive | –
C=CC(=O)OCCCCCCOC(=O)C=C | – | 2.12 µM (active)
CC1(C)CC(O)CC(C)(C)N1[O] | inactive | –
COC(OC)(C(=O)c1ccccc1)c1ccccc1 | inactive | –
